Tau fibril FP = inhibitors of human tau fibril formation. Potency, µM (highest dose often 57.7 µM), actives largely listed as inhibitors. K18 P301L tau heparin fibrillization, Alexa594 FP, 6 h. hit rate 0.39% among 280,000. P10636; further: nearly all actives have a fitted effect of over 55% in size
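Human K18 P301L fragment (15 uM unlabeled plus 0.24 uM Alexa 594-labeled) in 100 mM sodium acetate pH 7 with compound, aggregation induced by 20 uM heparin for 6 hr at 37 C. ThT (30 uM) added for 1 hr, then Alexa 594 FP read.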
Tau fluor counter = counter-screen for tau fibril formation inhibitors | tau K18 P301L Alexa594 fluorescence, heparin fibrillization | Potency, µM (doses to about 57.7 µM) | hit rate 0.93% among 280,000 | AID 1463; further: nearly all actives have a fitted effect of over 55% in size
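Human tau K18 P301L (15 uM unlabeled, 0.24 uM Alexa 594-labeled) in 100 mM sodium acetate pH 7 with 20 uM heparin, 6 hr at 37 C. ThT 30 uM added, 1 hr ambient; Alexa 594 FP and total fluorescence read at 555/632 nm.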
Tau ThT inhib = inhibitors of human tau fibril formation, thioflavin T binding; recombinant tau K18 P301L, heparin-induced fibrillization, ThT fluorescence; Potency, µM (titrated, usually from 57.4 µM), usual class: inhibitors; hit rate 2.1% among 270,000; further: nearly all actives have a fitted effect of over 55% in size
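ThT emission at 510 nm, taken 1 hr after adding 30 uM dye, quantifies aggregates formed when 20 uM heparin acts on human tau K18 P301L for 6 hr at 37 C.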
USP1 inh = blocks the human USP1/UAF1 deubiquitinase complex | recombinant USP1/UAF1, Ub-Rhodamine cleavage fluorescence | hit rate 0.23% among 390,000 | Potency, µM (highest dose often 57.1 µM), most hits filed as inhibitors; further: nearly all actives have a fitted effect of over 60% in size
Target sequence (O94782 whole entry, looked up): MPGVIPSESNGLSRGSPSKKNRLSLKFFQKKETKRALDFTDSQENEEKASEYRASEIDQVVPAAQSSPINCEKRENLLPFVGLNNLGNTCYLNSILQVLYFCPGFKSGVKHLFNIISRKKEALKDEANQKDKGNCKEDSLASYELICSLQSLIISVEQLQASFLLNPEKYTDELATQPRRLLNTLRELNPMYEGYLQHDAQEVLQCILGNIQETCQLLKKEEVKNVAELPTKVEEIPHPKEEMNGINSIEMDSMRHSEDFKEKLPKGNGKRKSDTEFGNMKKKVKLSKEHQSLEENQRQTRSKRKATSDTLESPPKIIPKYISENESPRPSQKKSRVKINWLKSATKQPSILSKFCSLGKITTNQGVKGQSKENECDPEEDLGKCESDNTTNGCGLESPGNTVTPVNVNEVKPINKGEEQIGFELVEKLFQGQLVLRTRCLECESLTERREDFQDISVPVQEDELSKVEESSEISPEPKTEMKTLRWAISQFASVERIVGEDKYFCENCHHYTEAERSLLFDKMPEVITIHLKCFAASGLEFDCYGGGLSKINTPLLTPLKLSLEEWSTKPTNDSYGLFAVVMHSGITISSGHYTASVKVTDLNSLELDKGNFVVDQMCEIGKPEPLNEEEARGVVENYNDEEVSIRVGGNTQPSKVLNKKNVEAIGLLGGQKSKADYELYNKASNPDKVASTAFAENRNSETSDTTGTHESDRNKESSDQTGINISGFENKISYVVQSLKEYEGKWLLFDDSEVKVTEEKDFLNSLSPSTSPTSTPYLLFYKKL
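USP1/UAF1 complex at 1 nM was preincubated with compound for 15 min at room temperature, then Ub-Rho substrate (150nM final) was added. Fluorescence (480/540 nm) was read kinetically, 6 reads every 60 seconds.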
Coupling enz = counter-screen for Giardia aldolase inhibitors: coupling enzyme system | coupling enzyme system counterscreen, AmpLite Red fluorescence | activity change, negative = inhibition, % at 58.2 µM, hits read low | hit rate 0.67% among 290,000; in the data active means activity change below about -30%
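Counterscreen of the coupled detection system alone, without aldolase: glyceraldehyde-3-phosphate coupling enzymes plus AmpLite Red readout. Compounds at 57.5 uM final, 10 min RT preincubation, 20 min RT reaction, fluorescence 525/598 nm.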
Hits are given with their value; 0 = inactive; ? = inconclusive; - = no result shown; [ ] = dose if it differs, or a comment. In the library only some 2.3% were active in any assay of this set; here they are far more common. Unless noted, the call rests on the fitted dose curve; in most records, active means well fitted curve in the direction sought with a large enough effect; inconclusive means small, poorly fitted or top-dose-only effect, or another doubt; inactive means no such curve, though single readings can be large; an effect the other way counts as inactive or inconclusive.

SMILES | Tau fibril FP | Tau fluor counter | Tau ThT inhib | USP1 inh | Coupling enz
N=C1S/C(=C\c2ccc(-c3cccc(Cl)c3)o2)C(=O)N1c1nccs1 | 0 | 0 | 3.55µM | 0 | 0
COC(=O)C1=C(C(=O)OC)SC2(S1)C(C(=O)OC)=C(C(=O)OC)SC1=C2c2cccc(C)c2NC1(C)C | ? | ? | 14µM | 0 | 0
COc1cccc(-n2c(-c3ccco3)nc3c(cnn3-c3ccccc3C)c2=O)c1 | 0 | 0 | 0 | ? | -
CCc1ccc2c(c1)C1(NN=C(c3cccc4ccccc34)S1)C(=O)N2 (configuration not stated) | 0 | ? | 15.8µM | - | 0
CC1CCCN(c2ccc(/C=C(\C#N)c3nn(-c4ccccc4)c(N)c3C#N)cc2[N+](=O)[O-])C1 (configuration not stated) | 0 | ? | 14.1µM | 0 | -
COc1ccc2c(c1)Cc1sc(NC(=O)c3ccccc3C)nc1-2 | 0 | ? | ? | ? | -
CC(=O)Nc1c(Cl)c(Cl)c2c(c1Cl)Cc1cc(Cl)ccc1-2 | - | - | - | 0 | -
O=C(CSc1nncc2ccccc12)Nc1ccccc1 | - | - | - | 0 | 0
CCOC(=O)C1CCN(C(=O)c2c(C)nn(-c3ccc(F)cc3)c2-n2cccc2)CC1 | 0 | 0 | 0 | 0 | -
S=C(Nc1ccc2nsnc2c1)N1CCCC1 | ? | 0 | 25µM | 0 | 0
Cc1cc(C)c2nc(NC(=O)c3ccc(S(=O)(=O)N4CCCC4)cc3)sc2c1 | ? | 0 | 0 | 0 | -
Cc1ccccc1/C=C/c1cc[n+](C)cc1 | 0 | 0 | 0 | 0 | 0
Cc1cc(C)c(S(=O)(=O)ON2C(=O)c3ccccc3C2=O)cc1C | ? | 0 | ? | 0 | 0
Cc1cccc(N=Nc2c(C)nn(-c3ccccc3)c2N)c1C | 0 | ? | 7.1µM | ? | 0
CC(=O)Nc1ccc2nc(NC(=O)c3cccs3)sc2c1 | 0 | 0 | - | 0 | 0
Cc1ccccc1CNC(=O)c1ccc(Cn2c(SCc3cccc(F)c3)nc3cccnc32)cc1 | 0 | 0 | 0 | 0 | -
COc1ccc(Nc2nc(OC)nc(OC)n2)cc1 | - | - | - | 0 | 0
COc1ccccc1Nc1cc(C(=O)NCc2cccs2)c2ccccc2n1 | 0 | ? | 0 | 0 | -
CCCCn1c(NC(=O)c2ccc(Br)o2)c(S(=O)(=O)c2ccccc2)c2nc3ccccc3nc21 | ? | 0 | 18µM | 28µM | 0
Nc1cc(=O)[nH]c(SCC(=O)NC2CCCc3ccccc32)n1 (configuration not stated) | 0 | 0 | - | 0 | 0
CCOC(=O)c1nnc(-c2ccccc2)nc1NC | 0 | 0 | 0 | 0 | 0
COc1cc(OC)cc(C(=O)c2c(C)c(C#N)c3ccccn23)c1 | - | - | - | 0 | 0
COc1ccc(-c2nc(SCC(=O)Nc3ccc4c(c3)OCCO4)c(-c3ccc(F)cc3)[nH]2)cc1OC | 0 | 6.3µM[quencher] | 0 | 0 | -
Cc1ccccc1C(=O)OCc1cc(=O)n2nc(C3CCCCC3)sc2n1 | 0 | 0 | ? | 0 | -
COc1ccc(Nc2nc(-c3sc(N)nc3C)cs2)cc1 | ? | ? | 8.9µM | 0 | 0
SMILES | Tau fibril FP | Tau fluor counter | Tau ThT inhib | USP1 inh | Coupling enz
COc1cc(/C=C(/C#N)c2nc(-c3cc4ccccc4oc3=O)cs2)ccc1O | 0 | ? | 4.47µM | 0 | -
CCc1cc2c(cc3c(=O)n(CCCC(=O)NCc4cccc(Br)c4)ncn32)s1 | 0 | 0 | ? | 0 | -
CCN(CC)S(=O)(=O)c1ccc(C(=O)NCCSc2c(-c3ccccc3)[nH]c3ccccc23)cc1 | 0 | 4.5µM[quencher] | 0 | 0 | -
CCc1ccc(/C=C(/C#N)C(N)=S)s1 | 0 | ? | ? | 0 | 0
CCOc1cc(N(CC)CC)ccc1/C=C(/C#N)c1nc2ccccc2[nH]1 | 0 | 10µM[quencher] | ? | 0 | 0
Cc1ccc(C)c(C(=O)COc2ccc(C)nc2[N+](=O)[O-])c1 | ? | ? | 15.8µM | 0 | 0
CN=c1scc(-c2cccs2)n1/N=C/c1ccc(O)c(O)c1O | ? | 20µM[quencher] | 13µM | 0 | 0

Screens as filed in PubChem.
